The values that follow come from PubChem BioAssay.

Assay [1] has as its system TRPC4 beta (transient receptor potential cation channel C4), mouse. In words: TRPC4 cation channel opening, retest – cell-based, Fluo4 calcium, HEK293 TRPC4beta/mu-opioid, duplicates, 10 µM, confirmation (AID 2426;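 active = fluorescence ratio normalized to control raised more than 50% in primary screen plus both repeat runs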). Particulars: Fluo4 calcium fluorescence, at 10 µM; stronger effect = higher value.
Assay [2] relates to transient receptor potential cation channel C4 beta (TRPC4), mouse. In words: TRPC4 cation channel opening, second retest – cell-based, second round, Fluo4, HEK293 TRPC4beta/mu-opioid, 1 µM, confirmation (AID 2461;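 active = primary screen active and over 50% activation in each of two duplicate runs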). Particulars: Fluo4 calcium fluorescence, at 1 µM; stronger effect = higher value.
In assay [3] the test system is TRPC4 (transient receptor potential cation channel C4 beta), mouse. In words: potentiation of DAMGO EC20 TRPC4 response – cell-based, second round, Fluo-4, HEK293 TRPC4beta/mu-opioid, 1 µM, confirmation (AID 2554;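 active = primary screen hit whose fluorescence ratio, in both repeats, exceeds the weak agonist control mean by 3 SD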). The following applies: DAMGO EC20, Fluo-4 calcium flux, at 1 µM; stronger effect = higher value. In general terms: Calcium flux is commonly read through the fluorescence of an indicator in the cells.

Assay [4] concerns TRPC4 beta (transient receptor potential cation channel C4), mouse. In words: potentiation of DAMGO EC20 TRPC4 response – cell-based, Fluo-4, HEK293 TRPC4beta/mu-opioid, confirmation (AID 2555;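 active = primary screen hit whose calcium fluorescence ratio, in both repeats, exceeds the weak agonist control mean by 3 SD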). The following applies: DAMGO EC20, Fluo-4 calcium flux, at 10 µM; stronger effect = higher value.
Assay [5] deals with Short transient receptor potential channel 4 (Mus musculus) (UniProt Q9QUQ5). Description: blockers of DAMGO-evoked TRPC4 calcium flux – cell-based, Fluo4, HEK293 TRPC4beta/mu-opioid, confirmation (AID 2636;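 active = calcium signal cut by more than 3 SD below the full-agonist control yet still positive, in both repeats and the earlier primary screen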). The following applies: at 10 µM; stronger effect = higher value.
Chain of Short transient receptor potential channel 4 (Mus musculus) (Q9QUQ5 whole entry, looked up): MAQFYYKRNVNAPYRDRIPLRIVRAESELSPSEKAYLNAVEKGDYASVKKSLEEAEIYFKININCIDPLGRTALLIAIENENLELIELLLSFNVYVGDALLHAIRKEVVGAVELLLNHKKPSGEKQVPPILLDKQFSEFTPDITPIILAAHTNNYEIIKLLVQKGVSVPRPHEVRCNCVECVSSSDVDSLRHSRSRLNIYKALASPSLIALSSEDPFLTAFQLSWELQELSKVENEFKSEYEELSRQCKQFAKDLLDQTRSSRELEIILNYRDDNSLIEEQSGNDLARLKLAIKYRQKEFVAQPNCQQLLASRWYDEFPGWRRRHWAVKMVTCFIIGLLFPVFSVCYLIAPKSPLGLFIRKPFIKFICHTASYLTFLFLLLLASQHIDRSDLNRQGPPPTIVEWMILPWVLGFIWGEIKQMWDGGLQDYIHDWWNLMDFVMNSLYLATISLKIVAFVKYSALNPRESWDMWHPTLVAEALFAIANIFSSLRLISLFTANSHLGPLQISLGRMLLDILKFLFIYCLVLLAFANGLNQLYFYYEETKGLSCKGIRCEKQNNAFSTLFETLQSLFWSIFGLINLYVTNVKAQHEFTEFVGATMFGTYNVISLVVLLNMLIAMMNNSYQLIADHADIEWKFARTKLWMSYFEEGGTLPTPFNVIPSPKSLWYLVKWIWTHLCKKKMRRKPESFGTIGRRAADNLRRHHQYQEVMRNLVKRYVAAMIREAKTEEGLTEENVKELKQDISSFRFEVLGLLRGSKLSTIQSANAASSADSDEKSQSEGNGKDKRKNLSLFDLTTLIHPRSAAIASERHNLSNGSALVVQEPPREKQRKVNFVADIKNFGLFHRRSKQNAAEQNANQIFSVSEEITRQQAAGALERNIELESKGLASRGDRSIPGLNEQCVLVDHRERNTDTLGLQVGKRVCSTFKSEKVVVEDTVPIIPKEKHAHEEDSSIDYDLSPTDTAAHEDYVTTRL
The target is the same in assay [6]. Description: blockers of DAMGO-evoked TRPC4 calcium flux – cell-based, second round, Fluo4, HEK293 TRPC4beta/mu-opioid, 1 µM, confirmation (AID 2637;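 active = calcium signal ratio cut to more than 3 SD under the fully stimulated control mean yet still positive, in both repeats and the primary screen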;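 for inhibition: percent of integrated ratio relative to wells lacking test compound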). Particulars: at 1 µM; stronger effect = higher value.
For assay [7] the target is unchanged. In words: calcium entry via TRPC4 opening agents – cell-based, HEK293 TRPC4/mu-opioid, Fluo-4 calcium, dose response (AID 434937;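 active = primary screen activator hit with a dose response curve and TRPC4 channel activation at any tested dose; inactive = no activation, no dose response, or not a primary hit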).
Assay [8] has the same target. Description: potentiation of DAMGO-evoked TRPC4 calcium signal – cell-based, HEK293 TRPC4/mu-opioid, Fluo-4 calcium, EC20 DAMGO, dose response (AID 434941;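 active = earlier screen potentiator hit that boosts the TRPC4 ion channel at some dose, with a dose response; inactive = no potentiation, no dose response, or not a prior hit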;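 note: calcium entry triggered by an EC20 dose of DAMGO at the co-expressed mu-opioid receptor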).
The target is the same in assay [9]. Description: block of DAMGO-driven TRPC4 calcium entry – cell-based, HEK293 TRPC4/mu-opioid, Fluo-4 calcium, dose response (AID 434942;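 active = primary screen inhibitor hit that blocks the TRPC4 channel at some tested dose, yielding a dose curve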).
Assay [10] concerns the target Short transient receptor potential channel 6 (Mus musculus) (UniProt Q61143). In words: TRPC6 blockade by TRPC4 inhibitor hits – cell-based, HEK293, membrane potential dye, duplicate, selectivity assay for TRPC4 inhibitor project, confirmation (AID 434948;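 active = active in primary screen and both duplicates, each dropping signal beyond three positive-control SD with fluorescence still positive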). The following applies: HEK293 TRPC6, membrane potential dye fluorescence, at 10 µM, stimulated with maximal-effect acetylcholine; stronger effect = higher value.

The target is the same in assay [11]. In words: TRPC6 opening by TRPC4 activator hits – cell-based, HEK293, membrane potential dye, duplicate, selectivity assay for TRPC4 activator project, confirmation (AID 434950;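 active = membrane potential signal rise above negative control mean plus 3 SD in both duplicates, also active in the earlier TRPC4 screen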). Particulars: HEK293 TRPC6, membrane potential fluorescence, at 10 µM; activation: stronger effect = higher value; outcome: activation.
For assay [12] the target is unchanged. Description: positive modulators of mouse TRPC6 channel – HEK293 cells, membrane potential dye, duplicate, selectivity assay for TRPC4 potentiator project, confirmation (AID 434952;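 active = compound raising the membrane signal above positive-control mean plus 3 SD in both repeats, and a primary screen hit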). The following applies: HEK293 TRPC6, membrane potential dye fluorescence, at 10 µM, maximal acetylcholine added after compound; stronger effect = higher value.
Assay [13] has as its target Short transient receptor potential channel 4 (Mus musculus) (UniProt Q9QUQ5). In words: calcium flux activators in TRPC4/5HT1a cells, counter-screen for TRPC4 activator project, cell-based, second counter screen, HEK293 TRPC4/5HT1a, Fluo-4 (AID 434977;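 active = calcium signal rise above buffer-control mean plus 5 SD in both duplicates, and also a hit in the primary screen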). Particulars: Fluo-4 calcium flux, at 10 µM; stronger effect = higher value.
Assay [14] in a line: serotonin-gated TRPC4 signal block – cell-based, second counter screen, HEK293 TRPC4/5HT1a, Fluo-4, counter-screen for TRPC4 inhibitor project, confirmation (AID 434978;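 active = primary screen active whose calcium signal fell more than 3 SD beyond the full-serotonin control mean in both duplicate plates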;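 for outcome: serotonin given first at submaximal then at maximal dose after compound preincubation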). Particulars: Fluo-4 calcium flux, at 10 µM, serotonin added to trigger calcium flux; stronger effect = higher value.
The test system of assay [15] is TRPC4 (mouse), co-expressed with 5HT1a in HEK293. Description: enhancement of serotonin-evoked TRPC4 response – cell-based, second counter screen, HEK293 TRPC4/5HT1a, Fluo-4, counter-screen for TRPC4 potentiator project, confirmation (AID 434979). The following applies: Fluo-4 calcium flux, at 10 µM, serotonin added at its EC20 dose; stronger effect = higher value. A general note: The purpose of a counterscreen is to sort out artefacts and off-target activity.

The nature of assay [16]: nonspecific calcium rise without TRPC4 – cell-based, HEK293 mu-opioid receptor line, counter-screen for TRPC4 activator project, confirmation (AID 449723;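 active = hit in primary screen, with calcium signal over 5 SD above buffer well mean in both duplicates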;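 note: counter screen cells carry the mu-opioid receptor alone and lack TRPC4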). Particulars: HEK293 mu-opioid cells, Fluo-4 calcium fluorescence, at 10 µM; stronger effect = higher value.
Assay [17] can be described thus: nonspecific potentiation of DAMGO calcium response – cell-based, HEK293 mu-opioid receptor line, counter-screen for TRPC4 allosteric potentiator project, confirmation (AID 449724;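 active = calcium signal rise more than 3 SD above the low-dose agonist control mean, in both duplicate plates and the primary screen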;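 note: HEK293 cells carrying mu-opioid receptor only with no TRPC4 channel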). The following applies: HEK293 mu-opioid receptor cells, Fluo-4 calcium flux, at 10 µM, compound added before EC20 DAMGO stimulus; stronger effect = higher value.

By inhibition is commonly meant the drop in the measured response relative to a control, in per cent.

For some of these results: Potency and affinity values are given separately. Activity calls are given as the source filed them.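 Rule for the calls, unless noted: active = signal rise over 3 SD above mean of control wells given weak agonist, in both repeats and first screen; inactive = the rest.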

Chain of Short transient receptor potential channel 6 (Mus musculus) (Q61143 whole entry, looked up): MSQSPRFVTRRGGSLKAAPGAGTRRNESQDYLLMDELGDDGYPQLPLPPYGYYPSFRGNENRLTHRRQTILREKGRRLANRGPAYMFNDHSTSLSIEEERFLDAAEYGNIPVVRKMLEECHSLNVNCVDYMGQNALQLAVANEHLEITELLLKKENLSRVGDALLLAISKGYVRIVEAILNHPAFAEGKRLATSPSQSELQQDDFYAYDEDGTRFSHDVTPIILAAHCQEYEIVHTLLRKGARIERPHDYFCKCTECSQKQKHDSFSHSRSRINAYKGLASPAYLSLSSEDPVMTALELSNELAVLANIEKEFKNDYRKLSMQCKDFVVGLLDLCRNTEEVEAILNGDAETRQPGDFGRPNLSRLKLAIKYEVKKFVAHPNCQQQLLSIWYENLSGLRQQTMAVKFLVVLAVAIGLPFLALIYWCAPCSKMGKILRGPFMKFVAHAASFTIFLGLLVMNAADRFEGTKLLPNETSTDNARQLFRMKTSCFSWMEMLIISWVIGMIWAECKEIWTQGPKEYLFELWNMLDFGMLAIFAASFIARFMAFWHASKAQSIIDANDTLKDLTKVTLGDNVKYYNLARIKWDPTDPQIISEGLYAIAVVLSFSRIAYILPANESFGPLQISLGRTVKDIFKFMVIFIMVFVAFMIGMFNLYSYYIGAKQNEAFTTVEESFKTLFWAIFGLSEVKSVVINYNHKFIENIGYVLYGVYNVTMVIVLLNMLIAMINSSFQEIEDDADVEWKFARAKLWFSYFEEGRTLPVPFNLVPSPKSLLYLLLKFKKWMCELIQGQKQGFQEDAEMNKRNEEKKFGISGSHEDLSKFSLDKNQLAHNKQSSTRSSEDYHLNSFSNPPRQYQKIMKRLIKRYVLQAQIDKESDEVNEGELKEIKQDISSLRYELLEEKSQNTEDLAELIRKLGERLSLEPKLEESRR

With `C=CCNC(=S)N1CCN(C2CCCCC2)CC1`, the result in assay [1], in assay [2], in [5], in [6], in assay [7] and in [8] was inactive. For the same compound, the result in [9], in assay [10], in assay [11], in assay [12], in assay [13] and in assay [14] was inactive. Also, the result in assay [16] and in assay [17] was inactive. Besides, the figures for the potentiation in assay [3], in assay [4] and in assay [15] were 53% (active), 36% (active) and 18.6% (active), respectively.

As for `CCOc1ccccc1NC(=O)CN(c1ccc(OC)cc1)S(=O)(=O)c1c(C)[nH]c(=O)[nH]c1=O`, the outcome in assay [1], in [2], in [3], in [4], in [5] and in [6] was inactive. The result in assay [7], in assay [8], in [9], in [10], in [11] and in assay [12] was inactive. Besides, the outcome in assay [13], in assay [14], in [16] and in assay [17] was inactive. Also, in assay [15], the potentiation is 16.4% (active).

For `Cc1ccc(Nc2c(N)c(=O)oc3ccccc23)cc1`, the outcome in assay [1], in assay [2], in assay [3], in assay [4], in assay [5] and in assay [6] was inactive. For the same compound, the outcome in assay [7], in [8], in assay [9], in [10], in assay [11] and in assay [12] was inactive. The outcome in assay [13], in [14], in assay [16] and in assay [17] was inactive. The potentiation in [15] was 33% (active).

As to `Cc1ccc(Nc2ccc(S(=O)(=O)N3CCOCC3)cc2[N+](=O)[O-])cc1C`, the result in assay [1], in assay [2], in assay [3], in assay [4], in [5] and in assay [6] was inactive. The outcome in [7], in assay [8], in assay [9], in [10], in assay [11] and in [12] was inactive. For the same compound, the outcome in assay [13], in assay [14], in [15], in assay [16] and in assay [17] was inactive.

As for `CSc1nnc(Cc2sc(-c3ccccc3)nc2-c2ccccc2)o1`, the result in assay [1], in assay [2], in assay [3], in assay [4], in assay [5] and in assay [6] was inactive. In addition, the result in assay [7], in [8], in assay [9], in [10], in assay [11] and in assay [12] was inactive. In addition, the outcome in assay [13], in assay [14], in [16] and in assay [17] was inactive. In addition, the potentiation in [15] was 23.3% (active).

Regarding `Cc1cccc2nc(CSc3ccc(Cl)cc3)cn12`, the result in assay [1], in assay [2], in assay [3], in assay [4], in [7] and in assay [8] was inactive. Also, the compound was called inactive in assay [10], in assay [11], in [12], in [13], in assay [15] and in [16]. For the same compound, the outcome in assay [17] was inactive. In addition, the inhibition in [5] is 90% (active); in assay [6] it was 52% (active); in [14], 21.9% (active).

`CC(Oc1ccc(Cl)cc1Cl)c1nc(-c2ccccn2)no1` (stereo not drawn): the result in assay [1], in [2], in assay [3], in assay [4], in [7] and in [8] was inactive. The outcome in assay [10], in assay [11], in assay [12], in [13], in assay [15] and in assay [16] was inactive. Moreover, the outcome in assay [17] was inactive. The results for the inhibition in assay [5], in [6] and in [14] were 89% (active), 53% (active) and 22.7% (active), respectively.

In the case of `CCOC(=O)C1(Cc2ccccc2C)CCCN(Cc2ccc(NC(C)=O)cc2)C1` (stereo not drawn), the result in [1], in [2], in assay [3], in assay [4], in assay [6] and in assay [7] was inactive. For the same compound, the result in assay [8], in assay [10], in [11], in [12], in [13] and in [14] was inactive. The outcome in assay [15], in assay [16] and in assay [17] was inactive. Besides, the inhibition in [5] was 83% (active).
